# The entries come from a sample that favours hits as a whole.
# NS1 function inh – blocks influenza NS1 protein function; AID 2326; 0.4% of 270,000 active; Potency, µM (series often up to 46.1 µM), for the others: at the top dose activity, positive = more growth; calls by dose curve; further: actives are rising curves; nearly all actives have a fitted effect of over 50% in size
#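 S. cerevisiae expressing influenza A NS1, grown in glucose, washed, then diluted 1:100 into pH 6.0 -URA galactose medium with 23 nl compound. Growth recovery read as OD600; NS1-free strain serves as control.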
# Cruzain noTriton – blocks cruzain activity in detergent-free assay. purified cruzain, Z-FR-AMC fluorescence, no detergent. Potency, µM, for inactives: max response, negative = inhibition, most hits filed as inhibitors. 2.3% of 200,000 active. AID 1476;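 further: plate controls were enzyme without inhibitor for no effect and buffer without enzyme for full effect; nearly all actives have a fitted effect of over 40% in size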
# Target sequence (P25779 123-467 limits assumed): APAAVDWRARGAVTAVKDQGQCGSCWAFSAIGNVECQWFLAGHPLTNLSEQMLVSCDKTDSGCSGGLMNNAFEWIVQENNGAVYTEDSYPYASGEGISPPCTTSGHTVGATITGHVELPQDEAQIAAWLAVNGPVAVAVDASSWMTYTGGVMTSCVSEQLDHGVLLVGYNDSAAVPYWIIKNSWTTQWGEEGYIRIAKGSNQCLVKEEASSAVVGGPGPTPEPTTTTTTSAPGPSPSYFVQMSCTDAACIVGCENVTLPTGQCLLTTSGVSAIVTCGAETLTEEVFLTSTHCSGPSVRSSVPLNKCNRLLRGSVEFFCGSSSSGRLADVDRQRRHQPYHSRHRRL
#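 Purified cruzain at 1.5 nM, pre-incubated 15 min with compound at room temperature in 100 mM sodium acetate pH 5.5, 5 mM DTT, 0.00005% Triton X-100. Reaction started with 2 uM Z-FR-AMC; AMC fluorescence increase over 60 s gives rate.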
# Cruzain Triton – inhibitors of Trypanosoma cruzi cruzain with detergent | 0.43% of 200,000 active | P25779 | AID 1478 | Potency, µM, for the others: max response, negative = inhibition, hits mostly inhibitors | purified cruzain, Z-FR-AMC fluorescence, 0.01% Triton;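 further: plate controls were neutral wells for no effect and buffer without enzyme for full effect; nearly all actives have a fitted effect of over 40% in size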
#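 In this qHTS format, compounds are incubated with 1.5 nM cruzain for 15 min at room temperature before 2 uM Z-FR-AMC is added. Release of AMC is followed at 360/450 nm, and progress is taken as the 60 s fluorescence difference.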
# The depositor's hits bear a star; u = inconclusive; x = not tested or not shown; ! = a repeat was not active. Unless noted, the call rests on the fitted dose curve; in most records, active means well fitted curve in the direction sought with a large enough effect; inconclusive means small, poorly fitted or top-dose-only effect, or another doubt; inactive means no such curve, though single readings can be large; an effect the other way counts as inactive or inconclusive. Potency means the concentration at half of the fitted maximal effect.
SMILES,NS1 function inh,Cruzain noTriton,Cruzain Triton
C=CCNc1nc(-c2c(C)nc3sccn23)cs1,-68.2%,-9.8%,-4.9%
CCc1cccc(-n2c(=O)c3cccnc3n2CC(=O)Nc2ccc(OC)c(Cl)c2)c1,x,25.1µM*,-1.2%
Cc1ccc(-n2c(C)cc(/C=N/Nc3ccc([N+](=O)[O-])cn3)c2C)cc1,15.8%,7.94µM*,-5.7%
Cc1ccc(-c2nc(NC(=O)CSc3cc(C)c4ccccc4n3)ns2)cc1,3.5%,u,-1.6%
O=C(CNC(=O)C1CCCCC1)OCc1cc(=O)oc2ccc3ccccc3c12,4.6%,-19.6%,3.16µM*
O=[N+]([O-])c1ccc(N2CCN(S(=O)(=O)c3ccc4ccccc4c3)CC2)cc1NCC1CCCO1 (stereo not given),2.8%,15.8µM*,1.4%
NC(=O)C1CCN(Cc2nc(-c3ccccc3)no2)CC1,11.6%,9.0%,-2.7%
COc1ccc(S(=O)(=O)N2CCC(C(=O)N3CCOCC3)CC2)cc1,-14.7%,7.9%,-2.2%
O=C(Nc1nc2c(ccc3ccccc32)s1)c1cc([N+](=O)[O-])ccc1N1CCOCC1,4.9%,x,x
CSc1nnc([C@@H](N)Cc2ccccc2)o1,-7.7%,6.5%,-2.3%
CCCNC(=O)/C(C#N)=C1\N=C(NC(=O)c2ccco2)c2ccccc21,-27.5%,x,x
CCc1ccc(NC(=O)c2sc3nc(C)c(Cl)c(C)c3c2NC(=O)c2ccccc2)cc1,x,-4.4%,1.4%
Cn1cccc1-c1nc2ccc(NC(=O)c3ccco3)cc2[nH]1,-7.0%,-4.0%,-9.6%
O=[N+]([O-])c1ccc(/C=C/c2ccc3cccc([N+](=O)[O-])c3n2)cc1,15.5%,12.6µM*,-5.6%
COc1ccccc1CN1CCCC2(CCN(C(=O)c3ccncc3)CC2)C1,x,3.6%,1.7%
Cc1ccc(NC(=O)c2ccc(NC(=O)N3CCSc4ncccc43)cc2)cc1Cl,x,-5.6%,-10.6%
c1ccncc1,x,-2.9%,1.6%
Cc1cc(NC(=O)COC(=O)[C@H](Cc2c[nH]c3ccccc23)NC(=O)c2ccc(F)cc2)no1,-12.4%,u,14.1µM*
O=C1c2ccccc2C(=O)N1OCc1c(F)cccc1Cl,-3.8%,x,x
Cc1ccc(C2=C(O)c3ccccc3C(=O)C2=O)cc1,-90.9%,x,x
O=C(NCc1ccco1)C(Cc1ccccc1)N1C(=O)C2C3C=CC(C3)C2C1=O (stereo not given),-0.4%,-29.9%,25.1µM*
COc1cccc(-c2cc3nc(-c4ccccc4)cc(N4CCC5(CC4)OCCO5)n3n2)c1,-30.2%,-14.4%,28.2µM*
C(=N\Nc1nccc(-c2cccnc2)n1)/c1ccccc1,-40.5%,x,x
Cc1cc(/C=N/Nc2ccc([N+](=O)[O-])cn2)c(C)n1-c1ccccc1,6.3%,3.98µM*,-2.0%
Oc1ccccc1C1=Nc2nc3ccccc3n2C(c2ccccc2)C1 (stereo not given),11.6%,25.1µM*,-4.7%
SMILES,NS1 function inh,Cruzain noTriton,Cruzain Triton
CCOc1ccc(Nc2oc(-c3ccc(Cl)cc3)nc2C#N)cc1,-2.9%,u,1.7%
Cn1c(C(=O)Nc2ccc3c(c2)OCCO3)cc2sccc21,-56.6%,u,-9.4%
Cc1cc(NC(=O)c2ccc(Cl)c(Cl)c2)ccc1-c1cc2ccccc2oc1=O,x,17.4%,1.9%
O=C(NCCc1c[nH]c2ccccc12)C(=O)NCC1OCCCN1S(=O)(=O)c1ccccc1 (stereo not given),-5.6%,25.1µM*,-3.6%
Nc1nc(NCc2ccco2)nc(Nc2cccc(F)c2)c1[N+](=O)[O-],-1.9%,x,x
O=[N+]([O-])c1ccccc1S(=O)(=O)N1CCc2ccccc2C1,-1.7%,x,x
Cc1cc(=O)oc2c(CN(CC(C)C)CC(C)C)c(O)ccc12,0.6%,u,25.1µM*
Cc1ccc(C(=O)OCC(=O)c2c[nH]c3ccccc23)cc1,10.0%,u,-3.3%
CCOC(=O)c1oc2ccccc2c1NC(=O)C1CCCCC1,10.4%,-23.7%,7.0%
CCc1nnc(NC(=O)c2oc3cc(C)c(C)cc3c2C)s1,3.1%,12.6µM*,-0.6%
C=C(CCC12O[C@H](C(=O)O)[C@@](O)(C(=O)O)[C@](C(=O)O)(O1)[C@H](OC(=O)/C=C/[C@@H](C)C[C@@H](C)CC)[C@H]2O)[C@@H](OC(C)=O)[C@H](C)Cc1ccccc1,x,26.4%,-8.1%
CC1=C(C(=O)Nc2ccc(Cl)cc2)C(c2ccccc2C)n2ncc(C(=O)Nc3ccc(C)cc3)c2N1 (stereo not given),x,31.6µM*,-4.3%
COc1ccc(-c2noc(CN(C(=O)C(C)Oc3ccc(C)cc3)C(C)C)n2)cc1 (stereo not given),x,u,-6.6%
CCn1c(C(=O)NCc2cc(Br)ccc2OC)cc2oc3ccccc3c21,x,31.6µM*,-5.4%
CCN(CC)C(=O)Cn1c(=O)n(CCCCCC(=O)NCc2ccc(C)cc2)c(=O)c2sccc21,x,-2.4%,0.0%
O=C1C2C3C=CC(C3=C(c3ccccc3)c3ccccc3)C2C(=O)N1CCO (stereo not given),-121.5%,u,-8.4%
Cc1ccc2c(n1)sc1c(=O)n(-c3cccc(C(F)(F)F)c3)nnc12,x,-0.4%,-1.4%
Nc1cnn([C@@H]2O[C@H](CO)[C@@H](O)[C@H]2O)c(=O)n1,x,-2.3%,5.0%
O=c1[nH]c2cc(Cl)ccc2c(O)c1-c1cccc(Oc2ccccc2)c1,x,3.16µM*,5.5%
CCOc1ccc(C(=O)NC(=S)Nc2ccccc2N2CCOCC2)cc1Br,26.5%,15.8µM*,-3.5%
c1ccc([C@H](CCN2CCCC2)c2ccccn2)cc1,1.1%,5.0%,2.2%
O=C(CC(c1ccccc1)c1cc(Br)ccc1O)NCC1(c2ccccc2)CCCC1 (stereo not given),x,-20.1%,-1.2%
O=C(/C=C/c1ccco1)Nc1ccc(Cl)c(S(=O)(=O)N2CCOCC2)c1,9.3%,x,x
S=C(S)NCCCn1ccnc1,-0.3%,-7.0%,2.8%
CCc1ccc(-n2nc(CO)c(C(=O)NC)n2)cc1,x,-6.9%,-2.3%
SMILES,NS1 function inh,Cruzain noTriton,Cruzain Triton
CCCN(CCC)S(=O)(=O)c1ccc(C(=O)Nc2nc3c(s2)CCc2ccccc2-3)cc1,-4.8%,7.94µM*,1.3%
c1ccc(Nc2nc(N3CCCC3)nc(N3CCCC3)n2)cc1,-32.1%,-14.9%,-11.4%
Cc1ccc(NC(=O)CSc2nc3c(sc4ccccc43)c(=O)n2CCCC(=O)NC2CCCC2)cc1C,x,6.6%,3.4%
Cc1cccc(S(=O)(=O)c2c(N)n(/N=C/c3ccco3)c3nc4ccccc4nc23)c1,u,-21.6%,-4.8%
CCCCC(=O)Nc1nc(C)c(-c2csc(Nc3cc(OC)ccc3OC)n2)s1,10.5%,u,-1.8%
COC(=O)C1=C(C)[C@@H](O)[C@@H](C)[C@](C)(c2cc(OC)c(C)c(OC)c2COc2ccccc2)O1,x,14.4%,1.5%
CCN1CCN(c2csc3ccc(C)cc3c2=O)CC1,x,-3.5%,-4.1%
Cc1cc(=O)oc2c(CN3CCCC3)c(O)ccc12,2.3%,x,x
Cc1cc(C)cc(-n2c(SCC(N)=O)nc3c([nH]c4ccccc43)c2=O)c1,x,-16.1%,-2.1%
CN(C)Cc1ccccc1-c1ccc2ncnc(N3CCOCC3)c2c1,x,-3.6%,-1.1%

# Source: PubChem BioAssay
